The values below come from PubChem BioAssay (EPA / NIEHS).

Activity calls are given as the source filed them. How the source made its calls: active means hit-call score of the fitted dose curve at least 0.9, where 1 is the maximum; inactive means score below 0.9.

Read-out in experiment [1]: Human Leukocyte Antigen - DR isotype (HLADR), HLA-DRA (gene 3122)
Kind of experiment: BSK_BE3C_HLADR: BioMAP Diversity Plus: BE3C Assay for Human Leukocyte Antigen - DR isotype (HLADR) Biomarker Activity (AID 2283032). The conditions noted are these: primary human bronchial epithelial cells; actives raise or lower the signal. Summed up: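 Cell-surface HLA-DR ELISA readout at 24 h after dosing in the BE3C primary human lung bronchial epithelial system; gain or loss of signal against DMSO, with parallel sulforhodamine B staining of total protein for overt cytotoxicity.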

Read-out in experiment [2]: Vascular cell adhesion molecule 1 (VCAM1), VCAM1 (gene 7412)
Kind of experiment: BSK_4H_VCAM1: BioMAP Diversity Plus: 4H Assay for Vascular cell adhesion molecule 1 (VCAM1) Biomarker Activity (AID 2283033).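 On outcome: cell-surface VCAM-1 protein measured by ELISA.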 The conditions noted are these: primary human endothelial cells (HUVEC); actives raise or lower the signal. Summed up: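 VCAM-1 ELISA read 24 h after chemical dosing of HUVEC in the BioMAP 4H system, with gain or loss of signal fitted relative to DMSO. Parallel SRB staining (560 nm) checked overt cytotoxicity.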

Read-out in experiment [3]: Interferon-gamma inducible Protein 10 (IP10), CXCL10 (gene 3627)
Kind of experiment: BSK_BE3C_IP10: BioMAP Diversity Plus: BE3C Assay for Interferon-gamma inducible Protein 10 (IP10) Biomarker Activity (AID 2283034). The conditions noted are these: primary human bronchial epithelial cells; actives raise or lower the signal. Summed up: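 IP-10 quantified by ELISA in human primary bronchial epithelial cell cultures at 24 hours post-dosing. Gain or loss of signal fitted relative to DMSO; parallel SRB staining assessed overt cytotoxicity.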

Read-out in experiment [4]: Monokine induced gamma interferon (MIG), CXCL9 (gene 4283)
Kind of experiment: BSK_BE3C_MIG: BioMAP Diversity Plus: BE3C Assay for Monokine induced gamma interferon (MIG) Biomarker Activity (AID 2283035). The conditions noted are these: primary human bronchial epithelial cells; actives raise or lower the signal. Summed up: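 hu bronchial epithelial 1° cells, 24 h cpd; MIG by ELISA; bidirectional fit, DMSO = baseline.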

Read-out in experiment [5]: Transforming growth factor beta 1 (TGFb1), TGFB1 (gene 7040)
Kind of experiment: BSK_BE3C_TGFb1: BioMAP Diversity Plus: BE3C Assay for Transforming growth factor beta 1 (TGFb1) Biomarker Activity (AID 2283036;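 on outcome: TGF-b1 protein level measured by ELISA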). The conditions noted are these: primary human bronchial epithelial cells; actives raise or lower the signal. Summed up:
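ELISA readout of TGF-b1 from human lung bronchial epithelial primary cells, taken 24 h post-treatment. Gain or loss of signal fitted relative to DMSO baseline, with parallel SRB staining for overt cytotoxicity.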

Read-out in experiment [6]: Plasminogen activator inhibitor-1 (PAI1), SERPINE1 (gene 5054)
Kind of experiment: BSK_BE3C_PAI1: BioMAP Diversity Plus: BE3C Assay for Plasminogen activator inhibitor-1 (PAI1) Biomarker Activity (AID 2283037). The conditions noted are these: primary human bronchial epithelial cells; actives raise or lower the signal. Summed up:
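PAI-1 was measured by ELISA in human primary bronchial epithelial cultures 24 h after chemical dosing, with cytotoxicity checked by SRB total-protein staining in parallel cultures. Activity was fitted in both directions relative to DMSO.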

Read-out in experiment [7]: urokinase plasminogen activator (uPA), PLAU (gene 5328)
Kind of experiment: BSK_BE3C_uPA: BioMAP Diversity Plus: BE3C Assay for urokinase plasminogen activator (uPA) Biomarker Activity (AID 2283038).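 On outcome: uPA protein level quantified by ELISA in cell cultures; uPA read one day after compound addition.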 Conditions: primary human bronchial epithelial cells; actives raise or lower the signal. Summed up: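 ELISA read-out of uPA in human lung primary bronchial epithelial cultures, 24 h post-dosing. Gain or loss of signal fitted bidirectionally relative to DMSO baseline; cytotoxicity checked in parallel cultures via SRB total protein stain.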

Read-out in experiment [8]: Urokinase-type plasminogen activator receptor (uPAR), PLAUR (gene 5329)
Kind of experiment: BSK_BE3C_uPAR: BioMAP Diversity Plus: BE3C Assay for Urokinase-type plasminogen activator receptor (uPAR) Biomarker Activity (AID 2283039).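 On outcome: cells exposed to compound for one day before measurement.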 The conditions noted are these: primary human bronchial epithelial cells; actives raise or lower the signal. Summed up:
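uPAR levels were measured by ELISA after 24 h compound treatment of primary human bronchial epithelial cells, fitted in both directions relative to DMSO. Parallel SRB staining served as the cytotoxicity read-out.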

Read-out in experiment [9]: Interleukin-6 (IL6), IL6 (gene 3569)
Kind of experiment: BSK_CASM3C_IL6: BioMAP Diversity Plus: CASM3C Assay for Interleukin-6 (IL6) Biomarker Activity for (AID 2283040). Conditions: primary human coronary artery smooth muscle cells; actives raise or lower the signal.

Read-out in experiment [10]: Tissue plasminogen activator (tPA), PLAT (gene 5327)
Kind of experiment: BSK_BE3C_tPA: BioMAP Diversity Plus: BE3C Assay for Tissue plasminogen activator (tPA) Biomarker Activity (AID 2283041).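 On outcome: tPA level quantified by ELISA one day after compound addition.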 The conditions noted are these: primary human bronchial epithelial cells; actives raise or lower the signal. Summed up:
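tPA measured by ELISA 24 h after dosing human primary bronchial epithelial cells (BE3C system). Changes in either direction were fitted against DMSO. Parallel cultures were stained with SRB to flag overt cytotoxicity.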

Read-out in experiment [11]: Interleukin-8 (IL8), CXCL8 (gene 3576)
Kind of experiment: BSK_CASM3C_IL8: BioMAP Diversity Plus: CASM3C Assay for Interleukin-8 (IL8) Biomarker Activity (AID 2283042).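 Further: IL-8 protein level quantified by ELISA.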 The conditions noted are these: primary human coronary artery smooth muscle cells; actives raise or lower the signal.

Read-out in experiment [12]: Human Leukocyte Antigen - DR isotype (HLADR), HLA-DRA (gene 3122)
Kind of experiment: BSK_CASM3C_HLADR: BioMAP Diversity Plus: CASM3C Assay for Human Leukocyte Antigen - DR isotype (HLADR) Biomarker Activity (AID 2283043).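 Further: cell-surface HLA-DR protein level quantified by ELISA.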 The conditions noted are these: primary human coronary artery smooth muscle cells; actives raise or lower the signal.

Read-out in experiment [13]: Macrophage colony-stimulating factor (MCSF), CSF1 (gene 1435)
Kind of experiment: BSK_CASM3C_MCSF: BioMAP Diversity Plus: CASM3C Assay for Macrophage colony-stimulating factor (MCSF) Biomarker Activity (AID 2283044).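 Further: M-CSF protein amount quantified by ELISA after 24 h exposure.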 The conditions noted are these: primary human coronary artery smooth muscle cells; actives raise or lower the signal.

Read-out in experiment [14]: Low-density lipoprotein receptor (LDLR), LDLR (gene 3949)
Kind of experiment: BSK_CASM3C_LDLR: BioMAP Diversity Plus: CASM3C Assay for Low-density lipoprotein receptor (LDLR) Biomarker Activity (AID 2283045).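 Further: LDLR protein level on the cell surface quantified by ELISA.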 Conditions: primary human coronary artery smooth muscle cells; actives raise or lower the signal.

Read-out in experiment [15]: Monocyte Chemoattractant Protein-1 (MCP1), CCL2 (gene 6347)
Kind of experiment: BSK_CASM3C_MCP1: BioMAP Diversity Plus: CASM3C Assay for Monocyte Chemoattractant Protein-1 (MCP1) Biomarker Activity (AID 2283046).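 Further: MCP-1 level quantified by ELISA 24 h after dosing.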 The conditions noted are these: primary human coronary artery smooth muscle cells; actives raise or lower the signal.

Experiment [16] is described as follows: BSK_CASM3C_Proliferation: Cell Proliferation Assessment in the BioMAP Diversity Plus: CASM3C Assay (AID 2283047).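 Further: sulforhodamine B total protein stain as relative cell number at 560 nm; sub-confluent cells exposed 48 h before staining; fitted both ways against DMSO so gain or loss of cell number.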 Conditions: primary human coronary artery smooth muscle cells.
Read-out in experiment [17]: Monokine induced gamma interferon (MIG), CXCL9 (gene 4283)
Kind of experiment: BSK_CASM3C_MIG: BioMAP Diversity Plus: CASM3C Assay for Monokine induced gamma interferon (MIG) Biomarker Activity (AID 2283048).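 Further: MIG protein level measured by ELISA.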 Conditions: primary human coronary artery smooth muscle cells; actives raise or lower the signal.

Read-out in experiment [18]: serum amyloid A (SAA), SAA1 (gene 6288)
Kind of experiment: BSK_CASM3C_SAA: BioMAP Diversity Plus: CASM3C Assay for serum amyloid A (SAA) Biomarker Activity (AID 2283049).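 Further: SAA protein level quantified by ELISA.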 The conditions noted are these: primary human coronary artery smooth muscle cells; actives raise or lower the signal.

Experiment [19] is described as follows: BSK_CASM3C_SRB: Viability Assessment in the BioMAP Diversity Plus: CASM3C Assay (AID 2283050). Conditions: primary human coronary artery smooth muscle cells.
Read-out in experiment [20]: Thrombomodulin, THBD (gene 7056)
Kind of experiment: BSK_CASM3C_Thrombomodulin: BioMAP Diversity Plus: CASM3C Assay for Thrombomodulin Biomarker Activity (AID 2283051).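 Further: thrombomodulin protein level measured by ELISA 24 h after dosing.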 The conditions noted are these: primary human coronary artery smooth muscle cells; actives raise or lower the signal.

As usually defined, the AC50 is the midpoint of the concentration-response curve, whichever way the signal moves. On to `CCC(=C(c1ccc(O)cc1)c1ccc(OCCN(C)C)cc1)c1ccccc1`, for which the AC50 is 8.64 µM (active) in experiment [1]; 10.3 µM (active) in experiment [2]; 8.38 µM (active) in [3]; 9.95 µM (active) in experiment [4]; 9.79 µM (active) in experiment [5]; 12 µM (active) in [6]. The AC50 in experiment [7] is 9.93 µM (active); in [8], 9.55 µM (active); in experiment [9] it was 24.6 µM (active); in [10], 8.8 µM (active); in [11], 24.4 µM (active); in experiment [12] it was 17.4 µM (active). The AC50 is 18.4 µM (active) in [13]; 22.7 µM (active) in experiment [14]; 24 µM (active) in experiment [15]; 9.11 µM (active) in experiment [16]; 24.8 µM (active) in experiment [17]; 22.8 µM (active) in experiment [18]. Moreover, in experiment [19], the AC50 is 22.2 µM (active). Moreover, the outcome in experiment [20] was inactive.
For `NC(=O)N1C(=O)C(C(=O)c2cc(Cl)cs2)c2cc(F)c(Cl)cc21` (stereo not drawn), the AC50 was 2.85 µM (active) in [1]; 24.5 µM (active) in [2]; 6.63 µM (active) in experiment [3]; 9.59 µM (active) in experiment [4]; 2.88 µM (active) in experiment [5]; 3.15 µM (active) in [6]. Further, the AC50 in experiment [7] is 6.91 µM (active); in experiment [8], 6.27 µM (active); in [10], 2.33 µM (active); in experiment [12], 14.1 µM (active); in experiment [15], 7.46 µM (active); in experiment [16], 27.4 µM (active). Further, in [19], the AC50 is 23.8 µM (active). The result in [9], in [11], in experiment [13], in experiment [14], in experiment [17] and in experiment [18] was inactive. The result in experiment [20] was inactive.
For the compound `CC(C)CCCCCCOC(=O)CCCCC(=O)OCCCCCCC(C)C`, the result in experiment [1], in experiment [2], in experiment [3], in [4], in experiment [5] and in experiment [6] was inactive. Besides, the result in experiment [7], in experiment [8], in [9], in experiment [10], in experiment [11] and in experiment [12] was inactive. For the same compound, the outcome in experiment [13], in [14], in [15], in experiment [16], in experiment [17] and in [18] was inactive. The result in experiment [19] and in experiment [20] was inactive.
Turning to `COc1ccc([N+](=O)[O-])cc1N`, the outcome in experiment [1], in experiment [3], in experiment [4], in [5], in experiment [6] and in experiment [7] was inactive. For the same compound, the outcome in [8], in experiment [9], in experiment [10], in experiment [11], in experiment [12] and in experiment [13] was inactive. Further, the result in experiment [14], in [15], in experiment [16], in experiment [17], in experiment [18] and in experiment [19] was inactive. For the same compound, in [20], the result was inactive.
Turning to `C#C[C@]1(O)CC[C@H]2[C@@H]3CCC4=CC(=O)CC[C@@H]4[C@H]3CC[C@@]21C`, the outcome in experiment [1], in [2], in experiment [3], in experiment [4], in experiment [5] and in [6] was inactive. The result in experiment [7], in experiment [8], in experiment [9], in experiment [10], in experiment [11] and in experiment [12] was inactive. In addition, the outcome in [13], in experiment [14], in experiment [15], in experiment [17], in [18] and in experiment [19] was inactive. The result in [20] was inactive.
